Experimental data taken from PubChem BioAssay AID1220 (Sanford-Burnham Center for Chemical Genomics, 2008).
Out of some 190,000 compounds screened, about 1,300 (0.68%) were called active. The sample holds actives, similar compounds and a random draw of the others, so the mix is not that of the screen. Values without a mark were called inactive. Rule as the data show it: active = inhibition above about 50%; inactive = the rest.

target: Mannose-6-phosphate isomerase (Homo sapiens) (UniProt P34949); test: MPI inhibition at elevated mannose 6-phosphate – biochemical, fluorescence intensity, high mannose 6-phosphate, primary screen (AID 1220); details: recombinant PMI enzyme, coupled fluorescence intensity; at 20 µM; active compounds read high
Sequence (P34949 whole entry, looked up): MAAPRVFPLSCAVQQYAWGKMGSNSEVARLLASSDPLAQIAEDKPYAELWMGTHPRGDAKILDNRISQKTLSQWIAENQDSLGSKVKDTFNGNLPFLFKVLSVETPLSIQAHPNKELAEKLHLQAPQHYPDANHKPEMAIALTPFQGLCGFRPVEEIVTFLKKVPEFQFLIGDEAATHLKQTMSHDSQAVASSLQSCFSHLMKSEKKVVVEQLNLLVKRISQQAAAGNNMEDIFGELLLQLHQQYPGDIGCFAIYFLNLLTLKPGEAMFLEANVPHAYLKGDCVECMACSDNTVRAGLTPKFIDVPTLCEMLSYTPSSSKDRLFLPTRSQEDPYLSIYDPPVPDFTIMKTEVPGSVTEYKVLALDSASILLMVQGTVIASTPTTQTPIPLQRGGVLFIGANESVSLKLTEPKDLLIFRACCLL

Compound | inhibition
Nc1cc(N)c(OCC(F)(F)F)cc1OCC(F)(F)F | 55.8% (active)
O=C(O)C1C2CCC(O2)C1C(=O)Nc1ccc(F)cc1 (stereo not drawn) | -3.9%
CCNC(=S)Nc1cc(OCC)c(N2CCOCC2)cc1OCC | 58% (active)
COc1ccc(N2CCN(c3nc4ccccn4c(=O)c3C=O)CC2)cc1 | 42.4%
Cc1cccc(NC2=C/C(=N/S(=O)(=O)c3cccs3)c3ccccc3C2=O)c1 | 56.8% (active)
COc1ccc(CN2CCN(S(=O)(=O)c3ccc(NC(C)=O)cc3)CC2)cc1OC | -2.1%
COc1cccc(C(=O)N2CCN(Cc3ccccc3[N+](=O)[O-])CC2)c1 | -13.8%
COc1cc(Cl)cc2c1Sc1ccccc1/C2=C/CCN(C)C | -9.3%
COC(=O)c1c(N)n(-c2ccc(N3CCOCC3)cc2)c2nc3ccccc3nc12 | 20%
COc1cccc(NCCC(=O)c2cccc([N+](=O)[O-])c2)c1 | 62.3% (active)
Clc1cccc(-c2ccc(C=Nc3ccc(N4CCOCC4)cc3)o2)c1 | 33.8%
COc1ccc(Cl)cc1NC(=O)NC1CCCCC1 | -2.2%
Cc1ccc(-c2nc(N)sc2-c2ccc(C)cc2)cc1 | 13.6%
Cc1nn(-c2ccc(Cl)cc2)c(N)c1C(O)(CSc1nccn1C)C(F)(F)F (stereo not drawn) | 10.3%
CCCCCCC(=O)N=Nc1c(O)[nH]c2ccc([N+](=O)[O-])cc12 | 1.3%
CCOC(=O)C1CCN(C(=O)Nc2ccc3nccnc3c2)CC1 | 49.9%
CCN1C(=O)C2(C(C#N)=C(N)Oc3c2c(C)nn3-c2ccccc2)c2ccccc21 (stereo not drawn) | 62.1% (active)
Oc1c(C(Nc2nccs2)c2ccc(C(F)(F)F)cc2)ccc2cccnc12 (stereo not drawn) | 24.5%
O=c1c2c(nc3n1CCCCC3)-c1ccccc1CC21CCCCC1 | 1.4%
COc1cc(NC(=O)COC(=O)C2CC2)c(C)cc1[N+](=O)[O-] | -8%
O=C1N/C(=C/c2ccc(N3CCOCC3)o2)C(=O)N1c1ccccc1 | 9%
COc1ccc2c(c1)c1ncn(Cc3ccco3)c(=O)c1n2C | 0.7%
Cc1nn(-c2nc3ccccc3s2)c(N)c1-c1ccc(Cl)cc1 | -4.7%
O=C(Cn1cnc2ccccc2c1=O)NCCC(=O)Nc1ccc2c(c1)OCCO2 | -6.6%
CCOC(=O)C(NC(=O)Nc1ccc(C(N)=O)cc1)(c1ccccc1)C(F)(F)F (stereo not drawn) | -6.9%

Compound | inhibition
CCS(=O)(=O)N1CCN(S(=O)(=O)c2ccccc2)CC1 | 1.8%
COc1ccc(C(=O)N2CCN(Cc3ccccc3C)CC2)cc1OC | -3.6%
CCOC(=O)c1c(OCC)[nH]c2c1cc(O)c1ccccc12 | 54.7% (active)
COc1cc2cnncc2cc1OC | -4.8%
COc1cc(C2C3=C(CCCC3=O)Nc3ccc4ncccc4c32)ccc1O (stereo not drawn) | 27.4%
Cc1ccc(-c2nc(N)sc2C)cc1 | -10.2%
CCCCNc1nc(CC)c2c(c1C#N)CCCC2 | -5.9%
COc1ccc(C(C(=O)NC2CCCC2)N(Cc2ccccc2)C(=O)c2nsc(Cl)c2Cl)cc1 (stereo not drawn) | 21.1%
CC(=O)N(C)C1=C(O)c2ccccc2C(=O)C1=O | 19.6%
O=C(CCCCCn1c(=O)[nH]c2ccccc2c1=O)N1CCN(Cc2ccc3c(c2)OCO3)CC1 | -4%
CCOC(=O)C1(Cc2cccc(F)c2)CCN(C(=O)C2CCCO2)CC1 (stereo not drawn) | -13.3%
O=C(CSc1ncccn1)Nn1cnnc1 | -0.7%
CN(C)c1nc(OCCNC(=O)Nc2ccc(Cl)cc2)nc(N(C)C)n1 | 1.2%
CCOc1ccccc1N1CSC2=C(C#N)C(c3c(OC)ccc4ccccc34)CC(=O)N2C1 (stereo not drawn) | 67.1% (active)
O=C(O)CCn1c2c(c3ccccc31)CCCC2 | 8.9%
CC1CCN(CCNC(=O)CN(C)S(=O)(=O)c2cccc3nsnc23)CC1 | 0.3%
CC1=CC(=O)C(C(C)C)=C/C1=N/OC(=O)c1cccc([N+](=O)[O-])c1 | -0.5%
CCNC(=O)Nc1ccccc1C(=O)OC | -5.5%
Cc1ccc(S(=O)(=O)c2c(N)n(Cc3ccco3)c3nc4ccccc4nc23)cc1 | -3.1%
CCOC(=O)c1ccccc1NC(=O)COC(=O)C1=COCCO1 | 3.8%
CC1CCCC(NC(=O)CC2Nc3ccccc3NC2=O)C1C (stereo not drawn) | -4.1%
CC(=O)c1cc2c(O)c(O)ccc2o1 | 71% (active)
CCc1ccc(OCC(=O)N(C)CCC#N)c(Br)c1 | 3.1%
O=C(Cn1c2c(sc1=O)C1c3ccccc3OCC1CS2)Nc1ccc(Cl)cc1 (stereo not drawn) | 8.7%
CCOC(=O)c1c(NCC2CCCO2)c2ccccc2[nH]c1=O (stereo not drawn) | -10.2%

Compound | inhibition
CCOC(=O)c1c(C)[nH]c2cc(Br)c(O)cc12 | 2.1%
Cc1ccc(C)c(-n2[nH]c3c4c(ccc3c2=O)C(=O)c2ccccc2C4=O)c1 | 58% (active)
CCN1CCC(NC(=O)Nc2ccc(F)cc2F)CC1 | -11.5%
COc1ccc(N2CCC(CNC(=S)Nc3cccc(C)c3)C2)cc1 (stereo not drawn) | 50.4% (active)
O=C(Nc1nc(-c2ccc(Cl)cc2Cl)cs1)c1ccc(OCC2CCCO2)cc1 (stereo not drawn) | 11.1%
CN1CCN(C(c2ccccn2)c2cc(Cl)c3cccnc3c2O)CC1 (stereo not drawn) | 43.8%
CC1(C)CC(=O)C(C=Nc2ccc(N)cc2)=C(O)C1 | 33.3%
O=C(C/C=N/OCc1ccc(F)cc1Cl)c1cnc(-c2ccccc2)s1 | -2.1%
CC1(C)C(=O)Nc2ccccc2N1C(=O)COc1cccnc1[N+](=O)[O-] | -1.5%
O=C(N/N=C\c1cccc([N+](=O)[O-])c1O)C1COc2ccccc2O1 (stereo not drawn) | -15.4%
COc1cc(N2CCCC2)ccc1C=O | 23%
CCc1cc(=O)oc2cc(C)c3c(C)coc3c12 | 4.2%
C=CCn1c(SCC(=O)Nc2ccccc2)nnc1-c1cccc(S(=O)(=O)N2CCOCC2)c1 | 3.2%
O=[N+]([O-])c1cc(C=Nc2ccc3ccccc3c2)ccc1Br | 51.5% (active)
N#Cc1nc(-c2ccc(Cl)cc2)oc1N1CCCCC1 | -8.5%
O=C(O)Cn1c2ccccc2c2ccccc21 | -2.4%
C=CCSc1nnc(NC(=O)c2cn(CC)c3nc(C)ccc3c2=O)s1 | -1.9%
CCOc1ccc(NC(=O)CN2CCN(CC(=O)Nc3ccc4c(c3)OCCO4)CC2)cc1 | -12.8%
CCCCc1nnc(NC(=O)C(C)Sc2nc(N)cc(=O)[nH]2)s1 (stereo not drawn) | 0.4%
O=C(O)CCCN1C(=O)/C(=C/c2ccc(-c3nc4ccccc4s3)o2)SC1=S | -50.1%
O=C(Oc1c(CN2CCOCC2)cc(Cl)c2cccnc12)c1ccccc1 | 56.3% (active)
Fc1ccc(C2CCCCN2Cc2nc(CC3CC3)no2)cc1 (stereo not drawn) | 1.9%
O=C(Nc1cccc(S(=O)(=O)N2CCCCC2)c1)c1ccc(OCC2CCCO2)cc1 (stereo not drawn) | 2.6%
Cc1cc(C)n(-c2cc(N3CCOCC3)nc(-c3ccccc3)n2)n1 | 8.9%
CCOC(=O)/C(C#N)=C/c1cc2ccccc2nc1Cl | 21.1%

Compound | inhibition
CC(CNc1ccccc1O)C(=O)O (stereo not drawn) | 64.7% (active)
COc1ccc(N=Cc2c(O)ccc3ccccc23)cc1 | 68.5% (active)
O=C(O)CSc1nnc(-c2ccncc2)n1CCc1ccccc1 | -5.1%
O=C(NCCN1CCOCC1)c1ccc2ccccc2c1 | -3.6%
COc1cccc(C(c2sc3nc(C)nn3c2O)N2CCc3ccccc3C2)c1 (stereo not drawn) | 42.6%
O=C(O)C1CCC(Cn2c(SCc3cc(=O)n4cc(Br)ccc4n3)nc3ccsc3c2=O)CC1 (stereo not drawn) | 5.7%
COc1ccc(S(=O)(=O)/N=C2/C=CC(=O)C(C)=C2C)cc1 | 43.8%
Cc1cc(C)c(NC(=O)CS)c(Cl)c1 | -11.6%
Cc1ccc(NS(=O)(=O)c2ccc3[nH]c(=O)c(=O)[nH]c3c2)cc1Cl | 14.3%
CCCc1ccc(C#N)c(SC2CC(=O)N(c3ccc(OC)cc3)C2=O)n1 (stereo not drawn) | 40.6%
COc1cc(NC(=O)C2=C(N3CCOCC3)/C(=C/c3ccc(Cl)cc3)CC2)cc(OC)c1OC | 23.9%
CC(=O)Cc1cc(O)c2ccccc2c1OC(=O)c1ccccc1 | 68.6% (active)
CC1=C(C)C(=O)C(CCCCC#CCCCC#CCO)=C(C)C1=O | 19.9%
Cc1ccc(O)c(C(=O)c2cnn(-c3ccccc3)c2)c1 | 12.6%
O=C(O)C(=O)Cc1c[nH]c2ccccc12 | -4.1%
COc1ccc(OC)c(-c2csc(NC(=O)c3ccc(OCC4CCCO4)cc3)n2)c1 (stereo not drawn) | 104% (active)
OCc1nc2ccccc2n1CCCOc1ccccc1 | -6.4%
NNC(=O)COc1ccccc1[N+](=O)[O-] | 4.8%
S=C(c1ccc2c(c1)OCO2)N1CCCC1 | 7.1%
CC(C)c1ccc(NC(=O)C(c2ccc3c(c2)OCO3)N2CCCCC2)cc1 (stereo not drawn) | 10.5%
COc1ccccc1-n1cnnc1SCC(=O)N1CCN(S(=O)(=O)c2ccccc2)CC1 | 4.9%
O=C(O)/C(=C\c1ccc(Cl)c([N+](=O)[O-])c1)c1ccc(S(=O)(=O)N2CCCCC2)s1 | 57% (active)
CCOC(=O)c1ccc(NCc2nc3ccccc3[nH]2)cc1 | -1.4%
